# Compound activity deposited in PubChem BioAssay by National Center for Advancing Translational Sciences (NCATS).
# ERK AVP block – blocks ERK signaling stimulated by vasopressin; HEK293-V1b, vasopressin-stimulated pERK AlphaScreen; Potency, µM (series often up to 57.5 µM), actives largely listed as inhibitors; actives 0.99% (n = 72,000); note: nearly all actives have a fitted effect of over 55% in size
#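 Phosphorylated ERK1/2 detected via AlphaScreen bead proximity in lysates of V1b-expressing HEK293 cells given 25 nM vasopressin for 5 min after 30 min compound exposure (37 °C). AC50 from Hill equation; basal DMSO 0%, vasopressin 100%.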
# Peg3 imprint – inducers of genomic imprint erasure in mouse ES cells; mouse ES Peg3-LacZ reporter, beta-gal luminescence, 40 h; Potency, µM (doses to about 60.7 µM), usual class: activators; actives 0.02% (n = 110,000); AID 1948
#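 Each well holds 300 Peg3LacZ-Neo (maternal) female ES cells incubated 40 h at 37C, 5% CO2. LacZ is measured by BetaGlo luminescence, with AC50 and maximum efficacy derived from dose-response curves.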
# Epigenetic mod – derepresses silenced GFP locus in mouse C127i cells. Potency, µM (top dose mostly 46.1 µM). actives 0.09% (n = 68,000). mouse C127i GFP locus derepression, cytometry, 30 h
#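 Locus derepression in mouse mammary C127i cells whose integrated CMV-GFP reporter is normally silent; GFP expression after 30 h compound treatment was quantified by counting fluorescent cells.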
# UbGFP stabilizer – proteasome inhibitors stabilizing ubiquitin-GFP reporter; Ubiquitin-GFP reporter cells, proteasome inhibition, GFP fluorescence; response scale: untreated = 0%, 10 µM MG-132 = 100%; Potency, µM (highest dose often 45.9 µM), actives largely listed as activators; 67,000 tested, under 10 active; AID 526; active = well fitted activation curve with a large enough effect, not every such curve was filed as active; inconclusive = small, poorly fitted or top-dose-only effect, or another doubt; inactive = no such curve, though single readings can be large or run the other way
#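 Proteasome block read as GFP accumulation: ubiquitin(G76V)-GFP U2OS cells exposed to compound (2.9 nM–46 uM) for 4 hr at 37 C. Normalization used untreated cells as 0% and 10 uM MG-132 as 100%; concentration-response curves fitted.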
# HBB splicing – modulators of hemoglobin beta chain splicing; HBB splicing reporter cell assay, activation; EGFP reporter with mutant IVS2-654 intron; response scale: normalised to 500 nM splice-correcting PNA; AID 925; actives 0.06% (n = 65,000); Potency, µM (top dose mostly 46.1 µM), actives largely listed as activators
#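 HeLa cells stably expressing EGFP interrupted by mutant beta-globin intron 2 (IVS2-654), 500/well in 2% FCS. Treated with compound for 2 days at 37C. Splicing correction scored as total well GFP intensity (488 nm excitation, 500-520 nm emission); 500 nM antisense PNA served as control.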
# Numbers stand for hits; n = inactive; u = inconclusive; x = no result shown; [ ] = remark or other dose. The entries come from a sample that favours hits as a whole. Unless noted, calls come from the whole dose curve; as a rule, active = well fitted curve in the direction sought with a large enough effect; inconclusive = small, poorly fitted or top-dose-only effect, or another doubt; inactive = no such curve, though single readings can be large; an effect the other way counts as inactive or inconclusive.
SMILES,ERK AVP block,Peg3 imprint,Epigenetic mod,UbGFP stabilizer,HBB splicing
COc1ccc(-c2coc3cc(O)cc(O)c3c2=O)cc1,15.8µM,n,n,n,x
O=C(Nc1ccc(N2CCN(C(=O)c3ccco3)CC2)c(Cl)c1)c1cc2ccccc2o1,7.94µM,n,n,n,n
CCOC(=O)c1ccc(NC(=O)c2cccc(S(=O)(=O)N3CCOCC3)c2)cc1,5.01µM,n,n,n,n
O=C(O)CC(CC(=O)O)n1cccc1,n[11.5 µM],n[10.9 µM],n[9.22 µM],n[9.17 µM],n[9.22 µM]
O=C(Nc1ccc(N2CCN(C(=O)c3ccccc3)CC2)c(Cl)c1)c1ccco1,u,n,n,n,n
COc1ccccc1C(=O)N1CCC(c2c[nH]c3ccccc23)(c2c[nH]c3ccccc23)CC1,x,n[10.9 µM],x,x,x
CC12C(=O)OC(=O)C1(C)C1CCC2O1 (centres undefined),u,n,x,x,x
COc1cccc(-n2c(C)c(C(C)=O)c(C(C)=O)c2C)c1,n,n,n,n,n
CN1CCc2c(sc3c2C(=O)NC(/C=C/c2ccco2)N3)C1 (centres undefined),15.8µM,n,n,n,n[0.369 µM]
CCC(CC)c1nnc(NC(=O)c2c(-c3ccccc3)noc2C)s1,n,n,n,n,n
C(=C\CSc1nnnn1-c1ccccc1)/CSc1nnnn1-c1ccccc1,n,n,n,n,n[9.22 µM]
CCC(=O)N1CCN(c2ccc(NC(=O)c3cc4ccccc4o3)cc2Cl)CC1,31.6µM,n,n,n,n
C[C@@]12C(=O)OC(=O)[C@@]1(C)[C@H]1CC[C@@H]2O1,7.94µM,x,n[9.22 µM],n,n
CC(C)(C#N)N([O-])C=C[N+](=O)C(C)(C)C#N,n,n,n,n[9.17 µM],n[0.0738 µM]
O=C(Nc1ccc2nc(-c3ccco3)c(-c3ccco3)nc2c1)N1CCCCCC1,u,n,n,n,n
CCOC(=O)c1c(C)c(C(=O)NC2CCCCCC2)c(C)n1C,n,n,n,n,n
COc1ccc(-c2noc(CN(C(=O)c3cc(OC)c(OC)cc3OC)C(C)C)n2)cc1,x,n[10.9 µM],x,x,x
C=CC(=O)NC(C)C,n,n,x,x,n
COc1ccccc1S(=O)(=O)Cc1ccc(C(=O)N2CCN(c3ccc(C)cc3)C(C)C2)o1 (centres undefined),25.1µM,n,x,n,n
CC1=CC(=O)c2ccccc2C1=O,n,n,n,n,12.6µM
CCOC(=O)C1CCN(C(=O)Nc2ccc3nc(-c4ccco4)c(-c4ccco4)nc3c2)CC1,25.1µM,n,n,n,n[9.22 µM]
COc1ccc(S(=O)(=O)c2ccc(OC)c(OC)c2)cc1OC,15.8µM,n,n,n,n
N#CC1=C(SCC(=O)c2ccc(Cl)cc2)NC2=C(C(=O)CCC2)C1c1ccco1 (centres undefined),x,x,10µM,x,x
Cn1cccc1Cc1nnc(SCC(=O)Nc2nccs2)n1CCc1ccccc1,15.8µM,n,n,n,n
Cc1ccc(C(=O)CSC2=C(C#N)C(c3ccco3)C3=C(CC(C)(C)CC3=O)N2)cc1 (centres undefined),n,n,n,n,n
SMILES,ERK AVP block,Peg3 imprint,Epigenetic mod,UbGFP stabilizer,HBB splicing
N#CCSc1nc(Nc2ccc3c(c2)OCO3)c2ccccc2n1,31.6µM,n,n,n,n
NC1=NC(c2ccc(F)cc2)n2c(nc3ccccc32)N1 (centres undefined),n,n,n,n,n
CCOC(=O)N1CCN(C(=O)c2ccc(CS(=O)(=O)c3ccccc3OC)o2)CC1,n,n,n,n,n[1.84 µM]
CCOC(=O)c1nnn(-c2nonc2N)c1CNC(C)C,n,n,n,n,n
COCCNC(=O)CSc1nc2cc3c(cc2c(=O)n1Cc1ccc(C(=O)NCCc2ccc(OC)c(OC)c2)cc1)OCO3,x,n[10.9 µM],x,x,x
COc1ccc(CC(=O)N2CC3(C)CC2CC(C)(C)C3)cc1OC (centres undefined),31.6µM,n,n,n[9.17 µM],n[0.0738 µM]
Oc1ccccc1-c1nc(NCC2CCCO2)c2ccccc2n1 (centres undefined),31.6µM,n,n,n,n
O=c1oc2c3c4c(cc2cc1-c1nc2ccccc2[nH]1)CCCN4CCC3,n,n,n,n,0.794µM
O=C(CSc1nnc(-c2cc3ccccc3cc2O)n1Cc1ccco1)c1ccc(F)cc1,n,n,n,n,x
COc1cc(Nc2nc(SCC#N)nc3ccccc23)cc(OC)c1OC,n,n,n,n,n
CNC(=O)[C@H]1O[C@H](n2cnc3c(NCc4cccc(I)c4)nc(Cl)nc32)[C@@H](O)[C@@H]1O,15.8µM,n,n,n,x
CCCC(=O)N1CCN(c2ccc(NC(=O)c3cc4ccccc4o3)cc2Cl)CC1,7.94µM,n,n,n,n
COc1cccc(NC(=O)CSc2nc(=O)n(Cc3ccccn3)c3c2CCC3)c1,x,n[10.9 µM],x,x,x
Cc1cccc(C)c1OCc1cc(=O)n2c3c(sc2n1)CCCC3,x,n[10.9 µM],x,x,x
CCCC(c1nnnn1Cc1ccc(F)cc1)N1CCN(C2CCCCC2)CC1 (centres undefined),31.6µM,n,n,n,n
COc1ccc(-n2c(C)c(C(C)=O)c(C(C)=O)c2C)cc1OC,31.6µM,n,n,n,n
CCOc1ccc(-c2nnc(SCc3nnc(-c4ccccc4)o3)n2-c2ccccc2F)cc1,n,n,n,n,n
CCOC(=O)c1ccc(NC(=O)c2ccc(C)c(S(=O)(=O)N3CCOCC3)c2)cc1,3.16µM,n,n,n[9.17 µM],n[0.0738 µM]
COC(=O)CCC(=O)Oc1ccc(OC(=O)CCC(=O)OC)cc1,n,5.01µM,n,n,u
CCOC(=O)c1c(C)c2c(n1C)CCC/C2=N\O,3.16µM,n,n,n,x
Cn1c(C(=O)N2CCCC(C(=O)NCCCc3ccccc3)C2)cc2sccc21 (centres undefined),20µM,n,n,n,n
COc1ccc(OCC(=O)N2CC3(C)CC2CC(C)(C)C3)cc1 (centres undefined),n,n,n,n,n
CCSc1nnc(NC(=O)CSc2nnc(Cc3cccn3C)n2CCc2ccccc2)s1,n,n,n,n,n
Brc1ccc(CSc2ncn[nH]2)cc1,n,n,n,n,n[9.22 µM]
O=C(Nc1ccc2c(c1)OCCO2)c1ccc(Br)c(S(=O)(=O)N2CCOCC2)c1,7.94µM,n,n,n[9.17 µM],n[0.0738 µM]
SMILES,ERK AVP block,Peg3 imprint,Epigenetic mod,UbGFP stabilizer,HBB splicing
O=C(c1cc2ccccc2o1)N1CCN(c2ccccc2Cl)CC1,n,n,n,n,n
Cn1c(-c2ccc(F)cc2)cnc1NCc1ccccc1,25.1µM,n,n,n,n
COc1cccc(-c2nc(NCC3CCCO3)c3ccccc3n2)c1O (centres undefined),x,x,n,x,x
C=CC(=O)CC,n,31.6µM,x,x,n
CSc1ccc(CNC(=O)c2ccc(NC(=O)c3nsc4ccccc34)cc2)cc1,x,n[10.9 µM],x,x,x
O=C(Nc1ccc2c(c1)OCO2)c1cccc(S(=O)(=O)N2CCCC2)c1,15.8µM,n,n,n,n
COC(=O)CCC(=O)Nc1ccc(NC(C)=O)cc1,n,n,n,n,n
